The values that follow come from the supplement of paper PMC3545927.

In the experiment the target is furin, P09958. As to the kind of experiment: furin cleavage Z-score vs untreated control; higher = more cleavage, active = 3.5 or more, inactive = 1 or less, 8 variable residues between constant flanks. In a few lines:
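The cleavage Z-score was derived for purified furin acting on 8-mer peptides held on magnetic beads and fused to a cDNA oligonucleotide. Digests lasted 7.5, 15 or 30 min at 1:10 enzyme:substrate in 50 mM HEPES pH 7.5 with CaCl2 and NaCl. Sequencing counts of released DNA, log-transformed against furin-free reactions, were lowess-adjusted and scaled by median absolute deviation.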

This is one part of the list. The true hit rate is not given.

Chain of furin, P09958 (P09958 whole entry, the tested form may be a part): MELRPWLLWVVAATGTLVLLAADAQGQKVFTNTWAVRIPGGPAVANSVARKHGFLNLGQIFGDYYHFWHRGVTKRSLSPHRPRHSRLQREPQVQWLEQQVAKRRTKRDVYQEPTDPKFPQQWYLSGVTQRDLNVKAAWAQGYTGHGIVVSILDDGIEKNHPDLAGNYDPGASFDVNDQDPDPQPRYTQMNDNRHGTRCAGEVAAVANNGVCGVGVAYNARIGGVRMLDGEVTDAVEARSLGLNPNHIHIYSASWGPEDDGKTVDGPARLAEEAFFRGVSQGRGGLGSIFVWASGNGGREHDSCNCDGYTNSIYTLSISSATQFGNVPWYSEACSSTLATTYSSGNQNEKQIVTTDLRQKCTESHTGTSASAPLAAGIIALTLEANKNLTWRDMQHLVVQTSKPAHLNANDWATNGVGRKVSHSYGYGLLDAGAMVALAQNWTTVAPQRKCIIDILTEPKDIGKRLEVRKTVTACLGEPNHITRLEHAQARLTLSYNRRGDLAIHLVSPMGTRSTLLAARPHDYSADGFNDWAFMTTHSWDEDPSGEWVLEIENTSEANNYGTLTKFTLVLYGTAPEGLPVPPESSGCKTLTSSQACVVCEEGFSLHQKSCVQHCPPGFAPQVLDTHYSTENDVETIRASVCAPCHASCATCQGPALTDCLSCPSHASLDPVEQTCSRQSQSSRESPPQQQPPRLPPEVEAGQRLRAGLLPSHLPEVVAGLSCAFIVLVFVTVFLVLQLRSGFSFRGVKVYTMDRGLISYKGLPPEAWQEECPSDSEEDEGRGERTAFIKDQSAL

As for CASRYRFVRSAGNASASA [FS-1090], the “furin cleavage Z-score” value reads like this: (7.5 min) 10.3 (active); (15 min) 8.88 (active); (30 min) 7.53 (active).
In the same order, the values of CASRYRFIRSAGNASASA [FS-1089] are 9.42 (active), 10.5 (active) and 7.95 (active).
The like results for CAFRIRTIRSAGNASASA [FS-772] were, in that order, 12.7 (active), 13.4 (active) and 9.8 (active).
As to CATPEDFVRSAGNASASA [FS-920], the “furin cleavage Z-score” value is, setting by setting: (7.5 min) -0.0484 (inactive); (15 min) -0.138 (inactive); (30 min) -0.221 (inactive).
The like results for CAFVCCSMSYAGNASASA [HC1987] were, in that order, 1.81, -0.389 (inactive) and -0.812 (inactive).
In the same order, the values of CAEVVTSTWLAGNASASA [HC2245] are 0.791 (inactive), 0.0846 (inactive) and 0.0471 (inactive).
For CAEMEECSQHAGNASASA [HC1014], the “furin cleavage Z-score” value reads like this: (7.5 min) -0.42 (inactive); (15 min) 0.366 (inactive); (30 min) 1.51.
As to CARPRRMTPFAGNASASA [FS-2744], the “furin cleavage Z-score” value runs as follows: (7.5 min) 2.59; (15 min) 4.44 (active); (30 min) 4.82 (active).
In the same order, the values of CARPRREAPFAGNASASA [FS-2742] are 9.78 (active), 10.3 (active) and 8.49 (active).
As for CAPPCKPLLRAGNASASA [HC1228], the “furin cleavage Z-score” value is, setting by setting: (7.5 min) 0.659 (inactive); (15 min) 0.392 (inactive); (30 min) 0.118 (inactive).
The like results for CAEVSTSTWVAGNASASA [HC2197] were, in that order, -0.613 (inactive), 0.268 (inactive) and -1.55 (inactive).
With CATTWCSGSWAGNASASA [HC1868], the “furin cleavage Z-score” value was -0.625 (inactive) (7.5 min), -0.0771 (inactive) (15 min) and -0.259 (inactive) (30 min).
Turning to CAVVCCSGSYAGNASASA [HC2056], the “furin cleavage Z-score” value is -1.92 (inactive) (7.5 min), -0.697 (inactive) (15 min) and -1.32 (inactive) (30 min).
Turning to CAKKGRNRRTAGNASASA [FS-935], the “furin cleavage Z-score” value (7.5 min) was 9.29 (active), the “furin cleavage Z-score” value (15 min) is 8.34 (active) and the “furin cleavage Z-score” value (30 min) was 7.42 (active).
Consider CALNGRCRRTAGNASASA [FS-134], for which the “furin cleavage Z-score” value is 6.57 (active) (7.5 min), 6.93 (active) (15 min) and 8.18 (active) (30 min).
In the same order, the values of CAPKGRGKRRAGNASASA [FS-1241] are 3.48, 3.42 and 4.16 (active).
On to CAVTSRSFRTAGNASASA [FS-894], for which the “furin cleavage Z-score” value was 1.05 (7.5 min), -0.0745 (inactive) (15 min) and -0.661 (inactive) (30 min).
In the case of CAKKGRGKRTAGNASASA [FS-41], the “furin cleavage Z-score” value runs as follows: (7.5 min) 6.83 (active); (15 min) 9.38 (active); (30 min) 6.62 (active).
The like results for CALNGREHRSAGNASASA [FS-353] were, in that order, 0.641 (inactive), -0.584 (inactive) and -0.522 (inactive).
CAEHRLEAACAGNASASA [HC479]: the “furin cleavage Z-score” value was 1.04 (7.5 min), -1.24 (inactive) (15 min) and -0.381 (inactive) (30 min).
Regarding CAMEECSQPLAGNASASA [HC1759], the “furin cleavage Z-score” value was 1.51 (7.5 min), 1.8 (15 min) and 0.466 (inactive) (30 min).
Regarding CAEYVVCCSMAGNASASA [HC2129], the “furin cleavage Z-score” value (7.5 min) was -0.0811 (inactive), the “furin cleavage Z-score” value (15 min) is -0.535 (inactive) and the “furin cleavage Z-score” value (30 min) is -0.778 (inactive).
In the same order, the values of CASTPCSFHLAGNASASA [HC2527] are -0.634 (inactive), 0.268 (inactive) and 1.39.
Regarding CAAAYCLSTGAGNASASA [HC996], the “furin cleavage Z-score” value is 0.288 (inactive) (7.5 min), 0.367 (inactive) (15 min) and -0.487 (inactive) (30 min).
In the same order, the values of CANAYTTGPCAGNASASA [HC1192] are 0.653 (inactive), 0.298 (inactive) and 0.115 (inactive).
With CAMEECSQSLAGNASASA [HC1757], the “furin cleavage Z-score” value runs as follows: (7.5 min) 0.758 (inactive); (15 min) -0.436 (inactive); (30 min) 0.392 (inactive).
In the same order, the values of CARAQRFWSWAGNASASA [FS-3242] are -0.658 (inactive), -0.187 (inactive) and -0.233 (inactive).
For the sequence CAHRCRHKRWAGNASASA [FS-133], the “furin cleavage Z-score” value reads like this: (7.5 min) 5.93 (active); (15 min) 10.1 (active); (30 min) 8.03 (active).
Turning to CATAKREKRWAGNASASA [FS-1421], the “furin cleavage Z-score” value is, setting by setting: (7.5 min) 7.45 (active); (15 min) 10.5 (active); (30 min) 8.76 (active).
In the same order, the values of CAMRSRNGRWAGNASASA [FS-830] are 0.613 (inactive), 0.727 (inactive) and 2.67.
In the same order, the values of CAEVVTSQWVAGNASASA [HC2222] are -0.277 (inactive), -0.189 (inactive) and 0.204 (inactive).
In the same order, the values of CATTPCGGSWAGNASASA [HC62] are -1.67 (inactive), 0.588 (inactive) and -0.211 (inactive).
In the case of CADTMEECSQAGNASASA [HC1818], the “furin cleavage Z-score” value was -0.715 (inactive) (7.5 min), -1.26 (inactive) (15 min) and -0.384 (inactive) (30 min).
In the same order, the values of CALPGRDGRDAGNASASA [FS-457] are -0.75 (inactive), 1.1 and 0.0293 (inactive).
Turning to CAVWKRRAEDAGNASASA [FS-2624], the “furin cleavage Z-score” value reads like this: (7.5 min) 0.714 (inactive); (15 min) -0.547 (inactive); (30 min) 0.046 (inactive).
As to CAVHVRIRRDAGNASASA [FS-1428], the “furin cleavage Z-score” value is, setting by setting: (7.5 min) 15.3 (active); (15 min) 15.9 (active); (30 min) 11.3 (active).
In the same order, the values of CALNERIRRDAGNASASA [FS-940] are 13.3 (active), 15.6 (active) and 11.4 (active).
As to CAVKGRGRRDAGNASASA [FS-889], the “furin cleavage Z-score” value runs as follows: (7.5 min) 10.2 (active); (15 min) 9.87 (active); (30 min) 8.49 (active).
In the same order, the values of CAGNNTLHCPAGNASASA [HC448] are 0.837 (inactive), 0.103 (inactive) and 0.597 (inactive).
Regarding CAYSTYGKFLAGNASASA [HC807], the “furin cleavage Z-score” value is, setting by setting: (7.5 min) 0.775 (inactive); (15 min) -0.645 (inactive); (30 min) -0.0395 (inactive).
Regarding CAHVGPGEGAAGNASASA [HC1113], the “furin cleavage Z-score” value (7.5 min) is -0.488 (inactive), the “furin cleavage Z-score” value (15 min) was 0.461 (inactive) and the “furin cleavage Z-score” value (30 min) was -1.05 (inactive).
Consider CARLEREKRAAGNASASA [FS-859], for which the “furin cleavage Z-score” value was 7.92 (active) (7.5 min), 10 (active) (15 min) and 6.63 (active) (30 min).
Take CARLCRSVSGAGNASASA [FS-1859]: the “furin cleavage Z-score” value reads like this: (7.5 min) 0.288 (inactive); (15 min) 0.971 (inactive); (30 min) 1.11.
Turning to CAQKRREKKAAGNASASA [FS-79], the “furin cleavage Z-score” value reads like this: (7.5 min) -0.611 (inactive); (15 min) 2.25; (30 min) 1.6.
The like results for CARLCRRSRAAGNASASA [FS-1561] were, in that order, 6.16 (active), 7.37 (active) and 6.05 (active).
The like results for CAKERRYARKAGNASASA [FS-257] were, in that order, 4.36 (active), 5.28 (active) and 4.54 (active).
In the same order, the values of CAKESRGARGAGNASASA [FS-447] are -0.759 (inactive), -0.656 (inactive) and -0.69 (inactive).
Take CARLRDSGRAAGNASASA [FS-85]: the “furin cleavage Z-score” value (7.5 min) was 0.0348 (inactive), the “furin cleavage Z-score” value (15 min) was -1.47 (inactive) and the “furin cleavage Z-score” value (30 min) is -0.955 (inactive).
For the sequence CAKLKLTPIAAGNASASA [HC1637], the “furin cleavage Z-score” value (7.5 min) was -0.816 (inactive), the “furin cleavage Z-score” value (15 min) is -1.09 (inactive) and the “furin cleavage Z-score” value (30 min) is -2.93 (inactive).
As to CAKERREKRAAGNASASA [FS-601], the “furin cleavage Z-score” value is 5.22 (active) (7.5 min), 4.77 (active) (15 min) and 4.29 (active) (30 min).
